Measurements reported in PubChem BioAssay AID1159580 (chemical genetic matrix, 2015).
The campaign covered roughly 5,500 compounds. About 2,000 (36%) were called active. Roughly 18% stayed inconclusive and do not appear here. Cut-off read from the data, not from the text of the source: active = normalized growth mostly below about 0.91 (no sharp cut-off); inconclusive = no clear call, values can overlap the other calls; inactive = mostly above about 0.92. This is one part of the list.

Assay: chemical genetic growth profiling, strain panel (AID 1159580);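 note: tested at 20 µM; growth read once vehicle control cultures reached saturation at 30 °C; 1 = growth at the plate median or of vehicle wells; lower values mean less growth of the strain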
Conditions: growth OD

Measured: normalized growth

CC(=O)O[C@H]1C[C@H](O[C@H]2[C@@H](O)C[C@H](O[C@H]3[C@@H](O)C[C@H](O[C@H]4CC[C@@]5(C)C(CCC6C5C[C@@H](O)[C@]5(C)[C@@H](C7=CC(=O)OC7)CC[C@]65O)C4)O[C@@H]3C)O[C@@H]2C)O[C@H](C)[C@H]1O[C@@H]1O[C@H](CO)[C@@H](O)[C@H](O)[C@H]1O (stereo not given in full)
inactive: S. cerevisiae deletion strains, locus YJR075W, strain HOC1, stronger effect = lower value 1.02 | S. cerevisiae deletion strains, locus YKL009W, strain mrt4, stronger effect = lower value 1 | S. cerevisiae deletion strains, locus YKL068W, stronger effect = lower value 1 | S. cerevisiae deletion strains, locus YKL085W, strain MDH1 (second series), stronger effect = lower value 1 | S. cerevisiae deletion strains, locus YKL085W, strain MDH1, stronger effect = lower value 1 | S. cerevisiae deletion strains, locus YKL160W, strain elf1, stronger effect = lower value 1.01 | S. cerevisiae deletion strains, locus YKL190W, strain CNB1, stronger effect = lower value 1.01 | S. cerevisiae deletion strains, locus YKR001C, strain vps1, stronger effect = lower value 1.01 | S. cerevisiae deletion strains, locus YKR026C, strain gcn3, stronger effect = lower value 0.982 | S. cerevisiae deletion strains, locus YKR091W, strain srl3, stronger effect = lower value 1 | S. cerevisiae deletion strains, locus YLL001W, strain dnm1, stronger effect = lower value 1 | S. cerevisiae deletion strains, locus YLL026W, stronger effect = lower value 0.999 | S. cerevisiae deletion strains, locus YLL041C, strain sdh2, stronger effect = lower value 1 | S. cerevisiae deletion strains, locus YLR027C, strain aat2, stronger effect = lower value 1 | S. cerevisiae deletion strains, locus YLR039C, strain RIC1, stronger effect = lower value 1.05 | S. cerevisiae deletion strains, locus YLR058C, strain SHM2, stronger effect = lower value 1.02 | S. cerevisiae deletion strains, locus YLR102C, strain apc9, stronger effect = lower value 0.978 | S. cerevisiae deletion strains, locus YLR113W, strain HOG1, stronger effect = lower value 0.977 | S. cerevisiae deletion strains, locus YLR221C, strain rsa3, stronger effect = lower value 1 | S. cerevisiae deletion strains, locus YLR258W, strain gsy2, stronger effect = lower value 0.994 | S. cerevisiae deletion strains, locus YLR262C, strain YPT6 (second series), stronger effect = lower value 0.999 | S. cerevisiae deletion strains, locus YLR262C, strain YPT6, stronger effect = lower value 1.04 | S. cerevisiae deletion strains, locus YLR268W, strain sec22, stronger effect = lower value 1 | S. cerevisiae deletion strains, locus YLR320W, strain mms22, stronger effect = lower value 0.999 | S. cerevisiae deletion strains, locus YLR330W, strain CHS5, stronger effect = lower value 1.01 | S. cerevisiae deletion strains, locus YLR342W, strain FKS1 (second series), stronger effect = lower value 1.02 | S. cerevisiae deletion strains, locus YLR342W, strain FKS1, stronger effect = lower value 1 | S. cerevisiae deletion strains, locus YLR357W, strain rsc2, stronger effect = lower value 0.993 | S. cerevisiae deletion strains, locus YLR370C, strain arc18, stronger effect = lower value 0.994 | S. cerevisiae deletion strains, locus YLR371W, strain rom2, stronger effect = lower value 0.975 | S. cerevisiae deletion strains, locus YLR384C, strain iki3, stronger effect = lower value 0.988 | S. cerevisiae deletion strains, locus YLR418C, strain cdc73, stronger effect = lower value 1.05 | S. cerevisiae deletion strains, locus YML016C, strain PPZ1, stronger effect = lower value 1.01 | S. cerevisiae deletion strains, locus YML032C, strain rad52, stronger effect = lower value 0.991 | S. cerevisiae deletion strains, locus YML120C, strain ndi1, stronger effect = lower value 0.992 | S. cerevisiae deletion strains, locus YML124C, strain tub3, stronger effect = lower value 0.992 | S. cerevisiae deletion strains, locus YMR058W, strain fet3, stronger effect = lower value 1 | S. cerevisiae deletion strains, locus YMR078C, strain ctf18, stronger effect = lower value 0.984 | S. cerevisiae deletion strains, locus YMR125W, strain sto1, stronger effect = lower value 0.979 | S. cerevisiae deletion strains, locus YMR129W, stronger effect = lower value 0.991 | S. cerevisiae deletion strains, locus YMR205C, strain PFK2, stronger effect = lower value 0.974 | S. cerevisiae deletion strains, locus YMR223W, strain ubp8, stronger effect = lower value 0.997 | S. cerevisiae deletion strains, locus YMR231W, strain pep5, stronger effect = lower value 0.989 | S. cerevisiae deletion strains, locus YMR263W, strain SAP30, stronger effect = lower value 1.01 | S. cerevisiae deletion strains, locus YMR307W, strain GAS1, stronger effect = lower value 1.07 | S. cerevisiae deletion strains, locus YNL067W, strain RPL9B, stronger effect = lower value 1 | S. cerevisiae deletion strains, locus YNL071W, strain lat1, stronger effect = lower value 0.999 | S. cerevisiae deletion strains, locus YNL183C, strain NPR1, stronger effect = lower value 0.922 | S. cerevisiae deletion strains, locus YNL209W, strain ssb2, stronger effect = lower value 0.999 | S. cerevisiae deletion strains, locus YNL233W, strain BNI4, stronger effect = lower value 1.01 | S. cerevisiae deletion strains, locus YNL248C, strain rpa49, stronger effect = lower value 0.998 | S. cerevisiae deletion strains, locus YNL250W, strain rad50, stronger effect = lower value 1.01 | S. cerevisiae deletion strains, locus YNL271C, strain bni1, stronger effect = lower value 1.01 | S. cerevisiae deletion strains, locus YNL298W, strain CLA4, stronger effect = lower value 1 | S. cerevisiae deletion strains, locus YNL307C, strain MCK1, stronger effect = lower value 0.991 | S. cerevisiae deletion strains, locus YNL322C, strain KRE1 (second series), stronger effect = lower value 0.993 | S. cerevisiae deletion strains, locus YNL322C, strain KRE1, stronger effect = lower value 1.01 | S. cerevisiae deletion strains, locus YNR049C, strain mso1, stronger effect = lower value 0.992 | S. cerevisiae deletion strains, locus YNR052C, strain pop2, stronger effect = lower value 0.994 | S. cerevisiae deletion strains, locus YOL006C, strain TOP1, stronger effect = lower value 1.03 | S. cerevisiae deletion strains, locus YOL012C, strain htz1 0.846 | S. cerevisiae deletion strains, locus YOL147C, strain pex11, stronger effect = lower value 0.988 | S. cerevisiae deletion strains, locus YOR001W, strain rrp6, stronger effect = lower value 1.01 | S. cerevisiae deletion strains, locus YOR061W, strain CKA2, stronger effect = lower value 1.01 | S. cerevisiae deletion strains, locus YOR069W, strain VPS5, stronger effect = lower value 1.01 | S. cerevisiae deletion strains, locus YOR070C, strain gyp1, stronger effect = lower value 0.999 | S. cerevisiae deletion strains, locus YOR080W, strain dia2, stronger effect = lower value 0.999 | S. cerevisiae deletion strains, locus YOR083W, strain WHI5, stronger effect = lower value 1 | S. cerevisiae deletion strains, locus YOR106W, strain vam3, stronger effect = lower value 1.01 | S. cerevisiae deletion strains, locus YOR136W, strain idh2, stronger effect = lower value 1 | S. cerevisiae deletion strains, locus YOR144C, strain elg1, stronger effect = lower value 1 | S. cerevisiae deletion strains, locus YOR184W, strain ser1, stronger effect = lower value 1.02 | S. cerevisiae deletion strains, locus YOR231W, strain MKK1, stronger effect = lower value 0.983 | S. cerevisiae deletion strains, locus YOR265W, strain rbl2, stronger effect = lower value 1 | S. cerevisiae deletion strains, locus YOR270C, strain vph1, stronger effect = lower value 0.946 | S. cerevisiae deletion strains, locus YOR290C, strain snf2, stronger effect = lower value 1.02 | S. cerevisiae deletion strains, locus YOR316C, strain cot1, stronger effect = lower value 0.982 | S. cerevisiae deletion strains, locus YPL051W, strain arl3, stronger effect = lower value 1 | S. cerevisiae deletion strains, locus YPL055C, strain LGE1, stronger effect = lower value 0.997 | S. cerevisiae deletion strains, locus YPL078C, strain atp4, stronger effect = lower value 1.02 | S. cerevisiae deletion strains, locus YPL106C, strain sse1, stronger effect = lower value 1 | S. cerevisiae deletion strains, locus YPL240C, strain hsp82, stronger effect = lower value 0.999 | S. cerevisiae deletion strains, locus YPL241C, strain CIN2, stronger effect = lower value 1.01 | S. cerevisiae deletion strains, locus YPL256C, strain CLN2, stronger effect = lower value 0.994 | S. cerevisiae deletion strains, locus YPR119W, strain clb2, stronger effect = lower value 0.981 | S. cerevisiae deletion strains, locus YPR141C, strain kar3, stronger effect = lower value 1.01 | S. cerevisiae deletion strains, locus YPR163C, strain tif3, stronger effect = lower value 0.99 | S. cerevisiae deletion strains, locus YPR167C, strain met16, stronger effect = lower value 1.01 | S. cerevisiae deletion strains, strain wtn01, stronger effect = lower value 1.01 | S. cerevisiae strains, strain wild type, stronger effect = lower value 1.01
